According to the supplement of paper PMC9135407:
Where “and” joins values, the source holds several entries; their conditions need not be identical. Identical values can stand only once. Counter-ions that a name gives are not always drawn. Among all 5,800 compounds or so, about 620 (11%) showed activity. For the sample, actives were picked, then their nearest neighbours and some compounds at random. Unmarked numbers belong to inactive results.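 Rule for the calls: active = score above a cut-off or among the top three wells of a plate; in these data no inactive exceeds 0.85.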

System: primary human hepatic stellate cells (donor 1)
Assay: scaled lipid accumulation score (0 = DMSO-like, 1 = nortriptyline-like); higher = stronger HSC inactivation (lipid re-accumulation), active = hit call of the paper
Conditions: 48 h
[1] = library stock concentration: 3.33 mM
[2] = library stock concentration: 10 mM
[3] = library stock concentration: 1 mM

CN(C)Cc1ccc(-c2nc3cccc4c3n2CCNC4=O)cc1
scaled lipid accumulation score [1]: 0.037 | scaled lipid accumulation score [2]: 0.491

COc1ccc([C@@H]2CC(=O)c3c(O)cc(O[C@@H]4O[C@H](CO)[C@@H](O)[C@H](O)[C@H]4O[C@@H]4O[C@@H](C)[C@H](O)[C@@H](O)[C@H]4O)cc3O2)cc1O [Neohesperidin]
scaled lipid accumulation score [1]: ≤ 0 | scaled lipid accumulation score [2]: 0.039

C[C@H](NC(=O)C(C#N)=Cc1cccc(Br)n1)c1ccccc1
scaled lipid accumulation score [1]: 1.05 (active)

C[C@H](NC(=O)/C(C#N)=C/c1cccc(Br)n1)c1ccccc1
scaled lipid accumulation score [2]: 0.586

CCC[C@H](NC(=O)/C(C#N)=C/c1cccc(Br)n1)c1ccccc1 [Degrasyn (WP1130)]
scaled lipid accumulation score [1]: 0.369 | scaled lipid accumulation score [2]: 0.703

CC(=O)OCOC(=O)CN(CC(=O)OCOC(C)=O)c1ccccc1OCCOc1ccccc1N(CC(=O)OCOC(C)=O)CC(=O)OCOC(C)=O
scaled lipid accumulation score [1]: ≤ -0.009 | scaled lipid accumulation score [2]: 0.697

CC(C)C[C@H](NC(=O)[C@H]1O[C@@H]1C(=O)O)C(=O)NCCCCN=C(N)N
scaled lipid accumulation score [1]: 0.177 | scaled lipid accumulation score [2]: ≤ 0 and ≤ -0.07

C=C[C@]1(C)C[C@@H](OC(=O)CS[C@@H]2C[C@H]3CC[C@@H](C2)N3C)[C@]2(C)[C@H](C)CC[C@]3(CCC(=O)[C@H]32)[C@@H](C)[C@@H]1O [Retapamulin]
scaled lipid accumulation score [1]: 0.412

C=C[C@]1(C)C[C@@H](OC(=O)CSC(C)(C)CNC(=O)[C@H](N)C(C)C)[C@]2(C)[C@H](C)CC[C@]3(CCC(=O)[C@H]32)[C@@H](C)[C@@H]1O [Valnemulin HCl]
scaled lipid accumulation score [1]: ≤ 0 | scaled lipid accumulation score [2]: 0.491

C=C[C@@]1(C)C[C@@H](OC(=O)CS[C@@H]2C[C@H]3CC[C@@H](C2)N3C)[C@@]2(C)[C@@H]3C(=O)CC[C@@]3(CC[C@@H]2C)[C@@H](C)[C@@H]1O [Retapamulin]
scaled lipid accumulation score [2]: 0.947 (active)

Clc1ccc(C(c2ccc(Cl)cc2)[n+]2ccn(CC(OCc3ccc(Cl)cc3Cl)c3ccc(Cl)cc3Cl)c2)cc1 (stereo not drawn) [Calmidazolium chloride]
scaled lipid accumulation score [2]: 0.037

O=C(O)CCC(=O)O.O=C(O[C@H]1CN2CCC1CC2)N1CCc2ccccc2[C@@H]1c1ccccc1 [Solifenacin succinate]
scaled lipid accumulation score [2]: 1.3 (active)

O=C(O[C@H]1CN2CCC1CC2)N1CCc2ccccc2[C@@H]1c1ccccc1 [Solifenacin succinate]
scaled lipid accumulation score [1]: 0.293

O=C(O[C@H]1CN2CCC1CC2)N1CCc2ccccc2[C@@H]1c1ccccc1
scaled lipid accumulation score [2]: 0.352

O=C(NCc1ccc(Cl)c(Cl)c1)O[C@H]1CCc2ccccc21
scaled lipid accumulation score [3]: 0.061

CC/C=C\C/C=C\C/C=C\CCCCCCCC(=O)O [Linolenic acid (18:3 n-3)]
scaled lipid accumulation score [3]: ≤ -0.021

CC/C=C\C/C=C\C/C=C\CCCCCCCC(=O)O [.alpha.-Linolenic Acid]
scaled lipid accumulation score [3]: 0.009

CC(=O)O[C@H]1Cc2ccccc2N(C(N)=O)c2ccccc21
scaled lipid accumulation score [2]: ≤ 0

CCCC[P+](CCCC)(CCCC)Cc1ccc(NC(=O)C(Cc2ccc3ccccc3c2)NC(=NC2CCCCC2)NC2CCCCC2)cc1 (stereo not drawn)
scaled lipid accumulation score [2]: 0.797

CNCc1ccc(-c2cc(-c3nc(-c4ccc(S(=O)(=O)C(C)C)cc4)cnc3N)on2)cc1 [listing 1 of 2 here]
scaled lipid accumulation score [2]: 0.254

CNCc1ccc(-c2cc(-c3nc(-c4ccc(S(=O)(=O)C(C)C)cc4)cnc3N)on2)cc1 [listing 2 of 2 here]
scaled lipid accumulation score [1]: 1.12 (active)

CCCCCCCC/C=C\CCCCCCCC(=O)OCC [Oleic Acid ethyl ester]
scaled lipid accumulation score [3]: 0.015

O=C(CO)N1CCC(c2n[nH]c(-c3ccc(Cl)cc3)c2-c2ccncn2)CC1
scaled lipid accumulation score (library stock concentration: 400 uM): ≤ -0.005 | scaled lipid accumulation score (library stock concentration: 2 mM): ≤ -0.005 | scaled lipid accumulation score [2]: ≤ -0.005

Cl.O[C@H](CNC[C@@H](O)[C@H]1CCc2cc(F)ccc2O1)[C@@H]1CCc2cc(F)ccc2O1 [Nebivolol hydrochloride]
scaled lipid accumulation score [2]: 0.861 (active)

OC(CNCC(O)C1CCc2cc(F)ccc2O1)C1CCc2cc(F)ccc2O1 (stereo not drawn) [Nebivolol]
scaled lipid accumulation score [1]: 0.769 | scaled lipid accumulation score [2]: ≤ 0

CCCCCC(=O)/C=C/[C@@H]1[C@H](C/C=C\CCCC(=O)O)[C@H](O)C[C@H]1O [8-iso-15-keto Prostaglandin F2.beta.]
scaled lipid accumulation score [3]: ≤ 0

COC(=O)c1ccc(O)c2nc3c(C=O)c(O)cc(O)c3nc12 [Lomofungin]
scaled lipid accumulation score (library stock concentration: 6.4 mM): ≤ -0.006

Cn1cc(C(=O)OCC2CCN(CCNS(C)(=O)=O)CC2)c2ccccc21 [listing 1 of 2 here]
scaled lipid accumulation score [2]: 0.925 (active)

Cn1cc(C(=O)OCC2CCN(CCNS(C)(=O)=O)CC2)c2ccccc21 [listing 2 of 2 here]
scaled lipid accumulation score [2]: 0.41

COc1[nH]c2ccc(F)cc2c1C(=O)OCC1CCN(CCNS(C)(=O)=O)CC1.NS(=O)(=O)O
scaled lipid accumulation score [2]: 0.298

C/C=C1\[C@H]2C=C(C)C[C@]1(N)c1ccc(=O)[nH]c1C2 [(-)-Huperzine A]
scaled lipid accumulation score (library stock concentration: 20.6 mM): 0.185

C/C=C1\[C@H]2C=C(C)C[C@]1(N)c1ccc(=O)[nH]c1C2
scaled lipid accumulation score [2]: ≤ 0

CC(C)(C)C(=O)Nc1ccccc1 [N-Pivaloylaniline]
scaled lipid accumulation score [3]: 0.066

CC(C)=CCC/C(C)=C/CC/C(C)=C/CC[C@]1(C)CCc2cc(O)cc(C)c2O1 [.delta.-Tocotrienol]
scaled lipid accumulation score [3]: ≤ 0
